Assay outcomes from PubChem.
An excerpt weighted towards active compounds, which were near 12% of everything screened.
L3MBTL1 inh – blocks human L3MBTL1. Q9Y468. AlphaScreen L3MBTL1–H3K9me1 peptide binding. Potency, µM (highest dose often 57.1 µM), usual class: inhibitors. actives 0.66% (n = 230,000); note: nearly all actives have a fitted effect of over 60% in size
Target sequence (Q9Y468 whole entry, looked up): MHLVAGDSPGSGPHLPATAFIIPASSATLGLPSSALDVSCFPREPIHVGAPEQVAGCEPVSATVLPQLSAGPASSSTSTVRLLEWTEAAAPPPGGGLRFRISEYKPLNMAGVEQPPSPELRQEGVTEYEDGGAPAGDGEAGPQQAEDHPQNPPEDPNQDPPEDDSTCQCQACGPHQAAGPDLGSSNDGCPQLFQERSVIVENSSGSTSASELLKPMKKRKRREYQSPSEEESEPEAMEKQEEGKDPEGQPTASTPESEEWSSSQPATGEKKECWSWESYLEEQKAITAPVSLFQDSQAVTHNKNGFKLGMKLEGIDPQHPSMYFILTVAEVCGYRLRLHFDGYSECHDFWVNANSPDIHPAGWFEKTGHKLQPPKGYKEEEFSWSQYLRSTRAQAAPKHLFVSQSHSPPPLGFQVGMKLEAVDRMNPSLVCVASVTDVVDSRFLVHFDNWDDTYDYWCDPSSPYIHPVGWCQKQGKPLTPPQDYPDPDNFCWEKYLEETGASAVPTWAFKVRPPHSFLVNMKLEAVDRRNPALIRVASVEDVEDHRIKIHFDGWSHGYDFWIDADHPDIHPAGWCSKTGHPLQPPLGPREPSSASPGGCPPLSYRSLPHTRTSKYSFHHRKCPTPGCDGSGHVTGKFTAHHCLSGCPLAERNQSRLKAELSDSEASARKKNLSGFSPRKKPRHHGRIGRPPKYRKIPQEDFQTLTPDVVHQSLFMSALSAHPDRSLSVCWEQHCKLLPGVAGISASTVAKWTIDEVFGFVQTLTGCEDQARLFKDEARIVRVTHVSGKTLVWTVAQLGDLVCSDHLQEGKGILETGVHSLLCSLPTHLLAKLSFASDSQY
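L3MBTL1 (50 nM) pre-complexed 30 min with biotinylated H3(1-15)K9me1 peptide (75 nM), then compounds added for 30 min at room temperature; AlphaScreen streptavidin donor/nickel chelate acceptor beads (10 ug/mL final) read after 30 min dark incubation.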
Sfp PPTase inh – inhibitors of Bacillus subtilis Sfp phosphopantetheinyl transferase. Biochemical Sfp PPTase activity, qHTS. Potency, µM, most hits filed as inhibitors. actives 3.5% (n = 310,000). AID 1490;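 note: the enzyme is Sfp with the accession as filed and its product quenches rhodamine fluorescence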
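Buffer: 50 mM Hepes-Na pH 7.6, 10 mM MgCl2, 0.01% Nonidet P-40, 0.01% BSA. Enzyme 15 nM, pre-exposed to compound 15 min; substrates then added and fluorescence change tracked over 30 min.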
JMJD2A Tudor – inhibitors of human JMJD2A Tudor domain. AID 504339. actives 4.4% (n = 390,000). Potency, µM (top dose mostly 114 µM), usual class: inhibitors. AlphaScreen JMJD2A-Tudor / H3K4me3 peptide binding; note: nearly all actives have a fitted effect of over 50% in size
BAZ2B inh – inhibitors of human BAZ2B bromodomain. Q9UIF8. AlphaScreen BAZ2B-H3K14Ac peptide displacement. Potency, µM (titrated, usually from 114 µM), most hits filed as inhibitors. actives 4.4% (n = 360,000). AID 504333; note: nearly all actives have a fitted effect of over 60% in size
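Compounds, titrated to a top concentration of 110 uM, were incubated 30 min at room temperature with preformed BAZ2B/acetyl-K14 H3 peptide complex (50 nM each). Proximity signal was measured by AlphaScreen after 20 min with beads.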
HP1b chromo inh – blocks HP1-beta chromodomain binding to methylated histone tails; Potency, µM (doses to about 114 µM), hits mostly inhibitors; actives 0.56% (n = 390,000); AlphaScreen HP1-beta / biotin-H3K9me3 peptide binding; P83916; note: nearly all actives have a fitted effect of over 70% in size
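AlphaScreen: HP1-beta (50 nM) preformed 30 min with biotin-H3(1-18)K9me3 peptide (50 nM) in PBS pH 7.4, 0.01% Tween-20. Compound added for 30 min at RT, then streptavidin donor/nickel chelate acceptor beads (10 ug/mL) for 30 min.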
G9a block – G9a (human) methyltransferase inhibition; actives 8.8% (n = 350,000); G9a H3K9 monomethylation, AlphaScreen, 2 h; Q96KQ7; Potency, µM (doses to about 102 µM), actives largely listed as inhibitors; note: nearly all actives have a fitted effect of over 75% in size
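Using a bead-based AlphaScreen, monomethylated H3K9 product from 2 h room-temperature reactions (G9a 20 nM, peptide 500 nM, SAM 20 uM) was detected with 0.5 ug/mL rabbit anti-H3K9me1 antibody.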
Hits are given with their value; - = inactive; ? = inconclusive; . = no result shown; [ ] = remark or other dose. Calls come from the whole dose curve; as a rule, active = well fitted curve in the direction sought with a large enough effect; inconclusive = small, poorly fitted or top-dose-only effect, or another doubt; inactive = no such curve, though single readings can be large; an effect the other way counts as inactive or inconclusive.

SMILES | L3MBTL1 inh | Sfp PPTase inh | JMJD2A Tudor | BAZ2B inh | HP1b chromo inh | G9a block
CC(=O)N1CCN(C(=O)c2ccco2)CC1 | . | - | - | - | - | -
O=C(NNC(=O)c1cc(-c2cccc(Br)c2)nc2ccccc12)c1csc(N2CCOCC2)n1 | - | . | - | - | - | -[2.33 µM]
Nc1ccc(N2CCCCC2)c2nonc12 | ? | ? | 56.2µM | 25.1µM | ? | .
O=C(O)c1cccc(-n2cccc2C=C2C(=O)c3ccccc3C2=O)c1 | . | - | ? | ? | - | 50µM
O=C(NCCCn1ccnc1)c1ccc(-c2cccc(C(F)(F)F)c2)o1 | - | . | - | . | - | .
COc1ccc(-c2nnc(SCC(=O)N(C)C3CCCCC3)o2)cc1OC | . | . | - | - | - | -
COc1cc(OC)c(-c2nn3c(-c4cc(C)[nH]n4)nnc3s2)cc1OC | . | . | - | . | - | .
Cc1cc2oc(=O)c(CC(=O)O)c(C)c2c2occ(-c3ccc(F)cc3)c12 | . | . | - | - | - | -
O=S(=O)(Nc1cccc(Cl)c1)c1ccc2[nH]c3c(c2c1)CCCCCC3 | . | . | ? | ? | - | -
Cc1cccc(C)c1N1C(=O)[C@@H]2C(c3ccccc3Cl)=NO[C@@H]2C1=O | - | - | - | - | - | 50µM
Cn1nnnc1SCC(=O)c1ccco1 | - | ? | - | - | - | ?
COc1ccccc1C(=O)NNC(=S)NC(=O)c1cc(OC)c(OC)c(OC)c1 | - | - | - | - | - | 13µM
COC(=O)CSc1nnc(-c2sc3ccccc3c2Cl)o1 | - | - | - | - | - | 13µM
CC(=O)[C@H]1[C@@H]2C(=O)N(c3cccc(Cl)c3)C(=O)[C@@H]2[C@H]2c3ccccc3C=CN21 | - | ? | ? | ? | - | 1.4µM
Cc1nc2c3cccnc3nn2c(C)c1CCC(=O)NCc1ccccc1Cl | . | . | - | - | - | -
Cc1nnc(NC(=O)C2c3ccccc3Oc3ccccc32)s1 | - | - | - | - | ? | 11µM
O=C(O)/C=C/C(=O)NCc1cn(-c2ccccc2)nc1-c1cccc(Br)c1 | . | - | - | - | - | 35µM
NC(=O)[C@@H]1CCNc2c(I)cc([N+](=O)[O-])cc2C(=O)N[C@@H](CO)C(=O)N[C@@H](Cc2ccc(O)cc2)C(=O)N1 | - | - | . | 79µM | . | 10µM
O=C(Cc1ccccc1)Nc1ncccc1Cl | . | . | - | . | - | .
NC(=O)c1c(-c2cccs2)csc1N | - | 39.8µM | ? | ? | - | -[12.7 µM]
CN(CCN(C)C(C)(C)C)C(=O)C(c1ccccc1)c1ccccc1 | - | - | 20µM | ? | ? | ?
CC(C)(c1cc(Cl)c(O)c(CN2CCOCC2)c1)c1cc(Cl)c(O)c(CN2CCOCC2)c1 | . | . | - | . | - | .
O=C(NC(Cc1ccccc1)C(=O)O)/C(=C\c1ccc(Cl)cc1)NC(=O)c1ccco1 (stereo not drawn) | . | - | - | - | - | 79.4µM
Cc1ccccc1NC(=O)Cn1nnc(-c2ccc(N3CCOCC3)cc2)n1 | - | - | - | - | - | -
CCC(C)NC(=O)C1=CC(c2ccc3c(c2)OCO3)=NS(=O)(=O)N1C (stereo not drawn) | . | . | - | - | - | -
SMILES | L3MBTL1 inh | Sfp PPTase inh | JMJD2A Tudor | BAZ2B inh | HP1b chromo inh | G9a block
O=C1Nc2c(c(=O)[nH]c(=O)n2Cc2ccccc2)C1(NS(=O)(=O)c1ccccc1)C(F)(F)F (stereo not drawn) | - | - | - | - | - | 44.7µM
COC(=O)C1C(O)CC[C@H]2CN3CCc4c([nH]c5ccccc45)C3C[C@H]12 (stereo partly drawn) | . | - | . | . | . | .
N#CC(C#N)=c1ccc2c(c1)NC1(CCCCC1)N=2 | 28.2µM | - | 22.4µM | 12.6µM | 31.6µM | 11.2µM
CC1=C(Nc2ccc(C(=O)O)cc2)C(=O)c2ccccc2C1=O | . | - | ? | 45µM | - | ?
COc1ccc(C2=NN(C(=O)c3cccs3)C(c3ccc(OC)cc3)C2)cc1 (stereo not drawn) | - | ? | - | - | - | -
COCc1nnc(NC(=O)C2CC(=O)N(CCc3ccc(F)cc3)C2)s1 (stereo not drawn) | . | ? | - | ? | - | 39.8µM
C[C@@H](CN1C2=NC[C@H](C)N2C[C@H]1Cc1ccc(O)cc1)NC(=O)CCC1CCCCC1 | - | - | - | - | - | -[12.7 µM]
COC(=O)N1CCC[C@@]2(CCN(c3ccccn3)C2)C1 | . | - | . | . | . | -[12.7 µM]
COc1cc(/C=C2\C(=O)NN(c3ccccc3)C2=O)ccc1OCC(N)=O | - | - | . | - | . | 50.1µM
CCn1c(C)c(C(C)=O)c(N2CCCCC2)nc1=S | - | - | - | - | - | 44.7µM
CN1CCC(NCCC(c2ccc(F)cc2)c2ccc(Cl)cc2)CC1 (stereo not drawn) | . | ? | 0.71µM | 50µM | - | 25µM
CC(=O)Oc1ccc(C(=O)[C@H]2[C@H]3C(=O)N(c4ccc5ccccc5c4)C(=O)[C@H]3[C@@H]3C=CC=NN32)cc1 | - | - | - | - | - | ?
CCNC(=O)c1ccc2c(c1)sc1nc(-c3cccc(OC)c3)cn12 | . | . | - | - | - | -
N#CC1=C(N)Oc2cc3ccccc3cc2C1c1cccnc1 (stereo not drawn) | - | - | - | - | - | -
O=C1Cc2ccccc2C(=O)N1c1ccc(F)cc1Cl | . | - | - | - | - | 50.1µM
Cc1ccc(C)c(N(CC(=O)N2CCCC2)S(C)(=O)=O)c1 | - | - | - | - | - | .
O=C(CC1S/C(=N/N=C/C=C/c2ccccc2)NC1=O)Nc1ccc(C(=O)O)cc1 (stereo not drawn) | . | - | - | 79µM | - | ?
CSCC[C@H](NC(=O)CN)C(=O)N[C@@H](CC(=O)O)C(=O)N[C@@H](CO)C(=O)N[C@@H](CC(C)C)C(=O)N[C@@H](C)C(=O)N[C@@H](Cc1ccccc1)C(=O)N[C@@H](CO)C(=O)NCC(=O)NCC(=O)N[C@@H](CC(C)C)C(N)=O | . | - | . | . | . | .
Cc1ccc(Cc2c(C)nc3nc(SCC(=O)NC(C)c4ccccc4)nn3c2C)cc1 (stereo not drawn) | . | . | - | - | - | -
S=c1[nH]nc(-c2ccc3ccccc3n2)n1-c1ccc2ncccc2c1 | - | ? | - | ? | - | 2µM
CC(=O)Nc1ccc(S(=O)(=O)NC2(C(F)(F)F)C(=O)Nc3c2c(=O)[nH]c(=O)n3Cc2ccco2)cc1 (stereo not drawn) | - | - | - | - | . | 56µM
C=CCOc1ccccc1CN1CCSCC1 | - | - | 6.3µM | 56µM | ? | ?
Cc1ccc(C(=O)O)cc1NC(=O)c1ccc2c(c1)C(=O)N(c1ccc([N+](=O)[O-])cc1)C2=O | . | - | - | ? | - | ?
c1csc(CNc2ccnc(-c3ccoc3)n2)c1 | . | 79.4µM | . | . | . | -[0.501 µM]
COc1cccc(-c2nc(-c3ccccc3)nc(N3CCN(C)CC3)c2C#N)c1 | - | - | 56µM | ? | - | 50µM
CCCc1nn2c(=O)cc(COC(=O)c3ccco3)nc2s1 | . | . | - | - | - | -
COc1ccc(N2C(=O)/C(=C\c3ccco3)N=C2SCC(=O)NC(C)C)cc1Cl | - | - | - | ? | - | ?
COc1ccc(-c2csc(NC(C)c3nc4cc(C(=O)NCCCO)ccc4n3Cc3ccc(C)cc3)n2)cc1 (stereo not drawn) | . | . | - | . | - | .
